# B1: unnamed (peptide)
# chain: DFTLPPPPPPPGLDE
# Biological target: ScBbc1
# Experiment: SPOT peptide array binding signal intensity (averaged, normalized) (arbitrary units (background-subtracted, floor 0; scale differs between SH3 domains)); higher = stronger binding of the SH3 domain to the peptide
# How it was run: (§1)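 SH3 domains from four yeast species were expressed as GST fusions in E. coli BL21(DE3) and purified on glutathione Sepharose. Each was incubated at 10 μg/ml overnight at 4°C in TBS-based blocking buffer on cellulose membranes bearing synthetic 15-mer peptides, in which serines replaced cysteines. Bound protein was detected with anti-GST antibody, an HRP anti-mouse secondary and luminol, then imaged and quantified with Genespotter. The binding signal is the normalized, background-subtracted spot intensity averaged over replicates, in arbitrary units that are not the same from one domain to another.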
row,Binder,SPOT peptide array binding signal intensity
1,B1,≤ 0

# Biological target: ScBem1-D1
# Experiment: as above
# How it was run: as §1
row,Binder,SPOT peptide array binding signal intensity
1,B1,≤ 0

# Biological target: ScBzz1-D1
# Experiment: as above
# How it was run: as §1
row,Binder,SPOT peptide array binding signal intensity
1,B1,≤ 0

# Biological target: ScBzz1-D2
# Experiment: as above
# How it was run: as §1
row,Binder,SPOT peptide array binding signal intensity
1,B1,1

# Biological target: ScCyk3
# Experiment: as above
# How it was run: as §1
row,Binder,SPOT peptide array binding signal intensity
1,B1,0.5

# Biological target: ScFus1
# Experiment: as above
# How it was run: as §1
row,Binder,SPOT peptide array binding signal intensity
1,B1,3

# Biological target: ScHof1
# Experiment: as above
# How it was run: as §1
row,Binder,SPOT peptide array binding signal intensity
1,B1,14.8

# Biological target: ScHse1
# Experiment: as above
# How it was run: as §1
row,Binder,SPOT peptide array binding signal intensity
1,B1,≤ 0

# Biological target: ScLsb1
# Experiment: as above
# How it was run: as §1
row,Binder,SPOT peptide array binding signal intensity
1,B1,≤ 0

# Biological target: ScLsb2
# Experiment: as above
# How it was run: as §1
row,Binder,SPOT peptide array binding signal intensity
1,B1,3.5

# Biological target: ScLsb3
# Experiment: as above
# How it was run: as §1
row,Binder,SPOT peptide array binding signal intensity
1,B1,≤ 0

# Biological target: ScLsb4
# Experiment: as above
# How it was run: as §1
row,Binder,SPOT peptide array binding signal intensity
1,B1,≤ 0

# Biological target: ScMyo3
# Experiment: as above
# How it was run: as §1
row,Binder,SPOT peptide array binding signal intensity
1,B1,2030

# Biological target: ScMyo5
# Experiment: as above
# How it was run: as §1
row,Binder,SPOT peptide array binding signal intensity
1,B1,1990

# Biological target: ScNbp2
# Experiment: as above
# How it was run: as §1
row,Binder,SPOT peptide array binding signal intensity
1,B1,18

# Biological target: ScPex13
# Experiment: as above
# How it was run: as §1
row,Binder,SPOT peptide array binding signal intensity
1,B1,≤ 0

# Biological target: ScRvs167
# Experiment: as above
# How it was run: as §1
row,Binder,SPOT peptide array binding signal intensity
1,B1,3.33

# Biological target: ScSho1
# Experiment: as above
# How it was run: as §1
row,Binder,SPOT peptide array binding signal intensity
1,B1,≤ 0

# Biological target: ScSla1-D1-D2
# Experiment: as above
# How it was run: as §1
row,Binder,SPOT peptide array binding signal intensity
1,B1,≤ 0

# Biological target: ScSla1-D3
# Experiment: as above
# How it was run: as §1
row,Binder,SPOT peptide array binding signal intensity
1,B1,≤ 0

# Biological target: SpAbp1-D1
# Experiment: as above
# How it was run: as §1
row,Binder,SPOT peptide array binding signal intensity
1,B1,≤ 0

# Biological target: SpBbc1
# Experiment: as above
# How it was run: as §1
row,Binder,SPOT peptide array binding signal intensity
1,B1,≤ 0

# Biological target: SpBzz1-D1
# Experiment: as above
# How it was run: as §1
row,Binder,SPOT peptide array binding signal intensity
1,B1,1300

# Biological target: SpBzz1-D2
# Experiment: as above
# How it was run: as §1
row,Binder,SPOT peptide array binding signal intensity
1,B1,2.5

# Biological target: SpCyk3
# Experiment: as above
# How it was run: as §1
row,Binder,SPOT peptide array binding signal intensity
1,B1,≤ 0

# Biological target: SpHof1
# Experiment: as above
# How it was run: as §1
row,Binder,SPOT peptide array binding signal intensity
1,B1,2

# Biological target: SpHof1-2
# Experiment: as above
# How it was run: as §1
row,Binder,SPOT peptide array binding signal intensity
1,B1,2.5

# Biological target: SpHof1-3
# Experiment: as above
# How it was run: as §1
row,Binder,SPOT peptide array binding signal intensity
1,B1,1.5

# Biological target: SpHse1
# Experiment: as above
# How it was run: as §1
row,Binder,SPOT peptide array binding signal intensity
1,B1,≤ 0

# Biological target: SpLsb1
# Experiment: as above
# How it was run: as §1
row,Binder,SPOT peptide array binding signal intensity
1,B1,≤ 0

# Biological target: SpLsb4
# Experiment: as above
# How it was run: as §1
row,Binder,SPOT peptide array binding signal intensity
1,B1,≤ 0

# Biological target: SpMyo1
# Experiment: as above
# How it was run: as §1
row,Binder,SPOT peptide array binding signal intensity
1,B1,1210

# Biological target: SpNbp2
# Experiment: as above
# How it was run: as §1
row,Binder,SPOT peptide array binding signal intensity
1,B1,9

# Biological target: SpPex13
# Experiment: as above
# How it was run: as §1
row,Binder,SPOT peptide array binding signal intensity
1,B1,≤ 0

# Biological target: SpRvs167
# Experiment: as above
# How it was run: as §1
row,Binder,SPOT peptide array binding signal intensity
1,B1,≤ 0

# Biological target: SpSla1-D1-D2
# Experiment: as above
# How it was run: as §1
row,Binder,SPOT peptide array binding signal intensity
1,B1,≤ 0

# Biological target: SpSla1-D3
# Experiment: as above
# How it was run: as §1
row,Binder,SPOT peptide array binding signal intensity
1,B1,≤ 0
